Measured values: ChEMBL document CHEMBL3988442, “University of Dundee, Small-Polar-MMV Screening Library” (2021)
Out of some 69,000 compounds screened, about 420 (0.61%) showed an effect of 50% or more. Shown is part of a subset that was picked to be rich in strong results.

These molecules were tested against T1, Histidine--tRNA ligase (Leishmania infantum) (UniProt A4I591) (assay: Leishmania infantum Histidine tRNA synthetase (LdHisRS)). Details: 30 µM.
T1 sequence (whole entry): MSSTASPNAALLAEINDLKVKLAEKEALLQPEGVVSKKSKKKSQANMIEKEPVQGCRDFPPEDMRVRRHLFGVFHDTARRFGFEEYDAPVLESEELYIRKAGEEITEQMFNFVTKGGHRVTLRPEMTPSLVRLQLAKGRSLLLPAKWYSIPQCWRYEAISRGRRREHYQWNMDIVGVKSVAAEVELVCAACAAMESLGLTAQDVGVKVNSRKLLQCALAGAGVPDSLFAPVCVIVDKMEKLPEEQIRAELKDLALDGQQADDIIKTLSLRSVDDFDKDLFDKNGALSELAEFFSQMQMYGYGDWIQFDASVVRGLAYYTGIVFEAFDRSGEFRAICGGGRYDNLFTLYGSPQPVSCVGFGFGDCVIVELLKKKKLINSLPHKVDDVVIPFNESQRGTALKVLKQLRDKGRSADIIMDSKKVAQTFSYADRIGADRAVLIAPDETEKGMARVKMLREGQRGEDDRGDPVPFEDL
Assay type: functional
Parameters: scale not given: in the data most compounds retested in dose-response had high values

Question: With `O=C(c1ccco1)N1C[C@H]2CCCN(Cc3ccoc3)[C@H]2C1` as the molecule, how does the Percent Effect read?
Answer: 16.4%

Question: With `CCN1c2ccc(-c3cncn3CCCn3ccnc3C)cc2CC1C` (centres undefined) as the molecule, how does the Percent Effect read?
Answer: 48.3%

Question: Which Percent Effect does the source give for `CN(C)C(=O)N1C[C@@H](C(=O)NCc2ccco2)C[C@H]2OCC[C@H]21` here?
Answer: 0%

Question: How did the Percent Effect turn out when `CCCn1cc(NC(=O)c2ccc(NC(=O)NC3CC3)cc2)ccc1=O` was run?
Answer: 92.8%

Question: For `O=C(CCNCc1cccc(O)c1)N1CCc2sccc2C1`, which Percent Effect is on record?
Answer: 85%

Question: `O=C(Cc1ccco1)N1C[C@H]2CCC[C@@]2(COCC2CC2)C1` was tested. Which Percent Effect did it give?
Answer: 20%

Question: How did the Percent Effect turn out when `Cc1nc([C@H]2C[C@H]3CN(C(=O)c4ccoc4C)CC[C@@H]3O2)no1` was run?
Answer: 15.1%

Question: `O=C(c1ccc2[nH]ccc2c1)N1CCn2cnc(COCC3CC3)c2C1` was tested. Which Percent Effect did it give?
Answer: 61.2%

Question: `CN(C)C(=O)N1C[C@@H]2COC[C@]2(CNS(C)(=O)=O)C1` was tested. Which Percent Effect did it give?
Answer: 4.51%

Question: Which Percent Effect does the source give for `Cc1cccc(CN2CC[C@@H]3[C@@H]2CCN3C(=O)c2cc(C)oc2C)n1` here?
Answer: 25.6%

Question: Which Percent Effect does the source give for `Nc1nnc(SCC(=O)c2cc3c(cc2Cl)NC(=O)C3)s1` here?
Answer: 50%

Question: For `COc1ccccc1C(=O)N1CCOC2(CCCN(C(C)=O)C2)C1` (centres undefined), which Percent Effect is on record?
Answer: 8%

Question: For `NC[C@H]1CC[C@H](C(NC(=O)c2ccccc2)c2ccccn2)CC1` (some centres undefined), which Percent Effect is on record?
Answer: 22.9%

Question: Which Percent Effect does the source give for `CS(=O)(=O)N[C@@H]1CN(C(=O)c2ccccn2)C[C@@H]2CCCO[C@@H]21` here?
Answer: 15.6%

Question: With `COC(=O)c1ccc(OC)c(Cn2cc(N)cn2)c1` as the molecule, how does the Percent Effect read?
Answer: 50.6%

Question: For `Cc1cnc(N2CC[C@@]3(O)CCCC[C@H]3C2)nc1-c1ccnn1C`, which Percent Effect is on record?
Answer: -3.33%

Question: For `CN(C)c1ncc(-c2c(-c3ccccc3)ncn2C(CO)C(=O)O)cn1` (centres undefined), which Percent Effect is on record?
Answer: 72.8%

Question: For `COc1ccc(CNC(=O)Nc2ccc(=O)n(C)c2)cc1`, which Percent Effect is on record?
Answer: 114%

Question: With `O=C(CC1CC1)N[C@@H]1CN(Cc2ccco2)C[C@@H]2CCCO[C@@H]21` as the molecule, how does the Percent Effect read?
Answer: 17.1%

Question: With `NC(=O)N1CC[C@@H]2O[C@@H](COCC(=O)N3CCCC3)CC[C@@H]21` as the molecule, how does the Percent Effect read?
Answer: 0%

Question: How did the Percent Effect turn out when `c1ccc(CN2C[C@@H]3CC[C@H](C2)N(Cc2nnc(C4CC4)o2)C3)cc1` was run?
Answer: 34%

Question: `CCS(=O)(=O)N1CCO[C@H]2[C@H](Oc3ncccc3F)CC[C@@H]21` was tested. Which Percent Effect did it give?
Answer: 8.22%

Question: `O=S(=O)(c1cccs1)N1CCN2C[C@H](OCC3CC3)C[C@H]2C1` was tested. Which Percent Effect did it give?
Answer: 10.5%

Question: `CCCn1nc2c(cc1=O)CN(Cc1nc(CCOC)no1)CC2` was tested. Which Percent Effect did it give?
Answer: 48.1%

Question: How did the Percent Effect turn out when `O=C1NC[C@@]2(C(=O)O)CN(Cc3ccc(Oc4ccccc4)cc3)C[C@@H]12` was run?
Answer: 12.1%

Question: `CCc1oc(C(=O)N2CC[C@H]3CC[C@@H](C2)N3)cc1CN(CC)CC` was tested. Which Percent Effect did it give?
Answer: 12.6%

Question: For `O=C1C[C@H]2CC[C@@H](CN1)N2C(=O)CCc1ccccc1`, which Percent Effect is on record?
Answer: 8.39%

Question: `CCn1cc(C(=O)Nc2cc(C(=O)OC)ccc2C(=O)OC)cn1` was tested. Which Percent Effect did it give?
Answer: 10.3%

Question: Which Percent Effect does the source give for `COc1cccn(CC(=O)N2CCCC3(CCCCC3)C2)c1=O` here?
Answer: 110%

Question: How did the Percent Effect turn out when `CCOCC(=O)N1C[C@@H]2CC[C@H](Oc3ccccc3)[C@@H]2C1` was run?
Answer: 26.3%

Question: How did the Percent Effect turn out when `CCCS(=O)(=O)N1C[C@@H](Oc2ccccn2)[C@H]2OCCC[C@H]21` was run?
Answer: 9.73%

Question: Which Percent Effect does the source give for `Cn1nc2c(cc1=O)CN(Cc1nc(-c3ccccn3)no1)CC2` here?
Answer: 99.1%

Question: With `O=C(NCC1CC1)[C@H]1C[C@H]2OCC[C@H]2N(Cc2ccoc2)C1` as the molecule, how does the Percent Effect read?
Answer: 10.5%

Question: With `Cc1nn(C)c(C)c1S(=O)(=O)N1CC[C@@H]2O[C@@H](C)C[C@H]2C1` as the molecule, how does the Percent Effect read?
Answer: 7.69%

Question: Which Percent Effect does the source give for `Cc1ccsc1C(=O)Nc1cnn(CC(=O)NC2CCCC2)c1` here?
Answer: 3.23%

Question: With `Cc1cc(C(=O)N2C[C@@H]3CCCO[C@@H]3[C@H](N(C)C(C)C)C2)c(C)[nH]1` as the molecule, how does the Percent Effect read?
Answer: 11.5%

Question: How did the Percent Effect turn out when `CCCn1cc(NC(=O)c2ccc(S(C)(=O)=O)cc2)ccc1=O` was run?
Answer: 94.6%

Question: For `Cc1cc(CC(C)Nc2nc(-c3cccnc3)nc3c2CNC3)[nH]n1` (centres undefined), which Percent Effect is on record?
Answer: 22.9%

Question: For `Cc1ccccc1CCC1CCCN(C(=O)Cc2cc(=O)[nH]c(N)n2)C1` (centres undefined), which Percent Effect is on record?
Answer: 18.3%

Question: How did the Percent Effect turn out when `CNC(=O)[C@@H]1CC[C@@H]2[C@@H](CCN2C(=O)N(C)C)O1` was run?
Answer: 0%

Question: How did the Percent Effect turn out when `CNC(=O)[C@@H]1[C@@H](c2ccccc2)CN2CCN(Cc3cccs3)C[C@H]12` was run?
Answer: 6.12%

Question: For `O=C1[C@H]2CN(S(=O)(=O)c3cccs3)C[C@H]2CN1CC1CC1`, which Percent Effect is on record?
Answer: 21.4%

Question: For `c1ccc2c(c1)CN(c1ncnc3c1CCNC3)CCO2`, which Percent Effect is on record?
Answer: 16.1%

Question: With `COc1cccc(-c2n[nH]c3c2CN(C(=O)c2ccncc2)CC3)c1` as the molecule, how does the Percent Effect read?
Answer: 0%

Question: `CN(C)C(=O)c1nc2c(s1)CCCN2Cc1ccccc1` was tested. Which Percent Effect did it give?
Answer: -245%

Question: With `Cc1cc(N2CCC(Cc3ccccc3)CC2)nc(-c2ccncc2)n1` as the molecule, how does the Percent Effect read?
Answer: 62.5%

Question: Which Percent Effect does the source give for `CN1CCC/C1=N\S(=O)(=O)c1ccc(NC(=O)c2ccc(F)cc2)cc1` here?
Answer: 15.6%

Question: With `CCn1cc(CNc2ccc(F)c(F)c2)cn1` as the molecule, how does the Percent Effect read?
Answer: 3.54%

Question: `O=C(NC[C@@]1(COc2cnccn2)C[C@@H](O)[C@@H](O)C1)C1CC1` was tested. Which Percent Effect did it give?
Answer: 5.41%

Question: How did the Percent Effect turn out when `CC(NC(=O)c1coc(COc2cccc(F)c2)n1)c1nnc(N)s1` (centres undefined) was run?
Answer: 54%

Question: Which Percent Effect does the source give for `CCc1ncc2c(n1)CN(c1nnc(C)c(C)c1C#N)CC2` here?
Answer: 12%

Question: How did the Percent Effect turn out when `CN(C)C(=O)N1C[C@@H]2CC[C@H](C1)N(C(=O)c1c(Cl)cccc1Cl)C2` was run?
Answer: 8.06%

Question: With `CC(C)c1cc(NC(=O)CN2CCc3ccccc3C2)on1` as the molecule, how does the Percent Effect read?
Answer: -2.74%

Question: How did the Percent Effect turn out when `Cc1csc(N2CCN(C(=O)Cc3ccc(C)s3)CC2)n1` was run?
Answer: 35.7%
